Laboratory results taken from PubChem BioAssay (EPA / NIEHS).
Results filed as inconclusive are left out. The source made the active and inactive calls. Rule for the calls, unless noted: active = hit-call score of the fitted dose curve at least 0.9, where 1 is the maximum; inconclusive = response in the unintended direction; inactive = score below 0.9.

Assays:
[1] = target: Nuclear receptor subfamily 1 group I member 3 (Homo sapiens) (UniProt Q14994); test: ATG_CAR_TRANS: Attagene TRANS-FACTORIAL HepG2 Assay for human Constitutive Androstane Receptor (CAR) (AID 2282969); settings: HepG2 Attagene TRANS-FACTORIAL CAR reporter;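 note: activators raise reporter mRNA above DMSO so AC50 marks induction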
Procedure, shortened: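 Signal is reporter mRNA induction relative to DMSO, measured 24 h after dosing by RT-PCR with fluorescent primer extension and capillary electrophoresis. Human HepG2 liver cells carried transiently transfected chimeric NR-Gal4/GAL4-UAS reporter constructs.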

[2] = ATG_M_19_TRANS: Attagene TRANS-FACTORIAL HepG2 Assay for M19 Transcription Factor (Internal Marker) (AID 2282974); settings: HepG2 Attagene TRANS-FACTORIAL M19 internal marker reporter
Procedure, shortened: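 24 h chemical exposure of transiently transfected HepG2 (MRTU library). RNA → oligo(dT) RT → PCR → 6-FAM labelling → HpaI cut → CE fluorescence. Positive-direction fit vs DMSO baseline; background internal-marker readout.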

[3] = ATG_M_32_TRANS: Attagene TRANS-FACTORIAL HepG2 Assay for M32 Transcription Factor (Internal Marker) (AID 2282984); settings: HepG2 Attagene TRANS M32 internal marker reporter;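 note: transcript level of a background control reporter unit measured by RT-PCR and capillary electrophoresis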
Procedure, shortened: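 Cell-based TRANS-format assay in HepG2: exogenous chimeric GAL4 reporter units transiently expressed, compounds applied 24 h. Reporter mRNA detected by RT-PCR plus capillary electrophoresis; this readout is an internal background marker.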

[4] = target: human Peroxisome Proliferator-activated Receptor delta (PPARd), PPARD (gene 5467) (UniProt Q03181); test: ATG_PPARd_TRANS: Attagene TRANS-FACTORIAL HepG2 Assay for human Peroxisome Proliferator-activated Receptor delta (PPARd) (AID 2283002)
Procedure, shortened: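 Read-out is induced reporter mRNA, quantified by RT-PCR with fluorescent labelling and capillary electrophoresis after 24 h dosing. Cells are HepG2 transiently carrying multiple GAL4-UAS reporter units driven by exogenous NR-GAL4 chimeras; DMSO serves as baseline.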

[5] = target: human Thyroid Receptor alpha (THRa1), THRA (gene 7067) (UniProt P10827); test: ATG_THRa1_TRANS: Attagene TRANS-FACTORIAL HepG2 Assay for human Thyroid Receptor alpha (THRa1) (AID 2283014)
Procedure, shortened: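 Transcripts from GAL4-UAS-driven reporters, measured after 24 h compound exposure by RT-PCR plus capillary electrophoresis of 6-FAM-labeled fragments, were fitted for gain of signal relative to DMSO. Cells: transiently transfected HepG2 expressing NR-Gal4 chimeras.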

[6] = TOX21_p53_BLA_p4_viability: Viability Assessment in the Tox21 HCT-116 p53 Agonism Beta-lactamase Assay, Phase 4 (AID 2283597);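 note: hits lower the luminescence signal meaning cytotoxicity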
Procedure, shortened: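 Cytotoxicity as reduced cellular ATP (CellTiter-Glo luminescence, 30 min room temperature), measured in the same wells following the CCF4 FRET p53 reading. Human HCT-116 cells received compounds in DMSO (217-fold dilution) for 16 h.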

[7] = ATG_GAL4_TRANS: Attagene TRANS-FACTORIAL HepG2 Assay for GAL4 (Internal Marker) (AID 2282976); settings: HepG2 Attagene TRANS GAL4 internal marker reporter
Procedure, shortened: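 In transfected human HepG2 liver cells dosed 24 h, GAL4 reporter mRNA serves as a baseline marker. Detection by RT-PCR with fluorescent capillary electrophoresis, activity fitted upward relative to DMSO.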

[8] = target: Oxysterols receptor LXR-alpha (Homo sapiens) (UniProt Q13133); test: ATG_LXRa_TRANS: Attagene TRANS-FACTORIAL HepG2 Assay for human Liver X Receptor alpha (LXRa) (AID 2282980); settings: HepG2 Attagene TRANS reporter, LXRa transactivation
Procedure, shortened: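 Chemical-induced reporter mRNA measured by RT-PCR with fluorescent labelling and capillary electrophoresis after 24 h dosing of transiently transfected HepG2 cells expressing exogenous NR-Gal4 chimeras; increases scored against DMSO baseline.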

[9] = target: Nuclear receptor subfamily 4 group A member 2 (Homo sapiens) (UniProt P43354); test: ATG_NURR1_TRANS: Attagene TRANS-FACTORIAL HepG2 Assay for human Nuclear Receptor Related Protein 1 (NURR1) (AID 2282985); settings: HepG2 Attagene TRANS reporter, mRNA readout
Procedure, shortened: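 Measures transcriptional activation by an exogenous NR-Gal4 chimera in transfected HepG2 liver cells. After 24 h, reporter RNA is reverse-transcribed, amplified and resolved by capillary electrophoresis; DMSO defines baseline.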

[10] = target: Peroxisome proliferator-activated receptor gamma (Homo sapiens) (UniProt P37231); test: ATG_PPARg_TRANS: Attagene TRANS-FACTORIAL HepG2 Assay for human Peroxisome Proliferator-activated Receptor-gamma (PPARg) (AID 2283007)
Procedure, shortened: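 Read-out: reporter mRNA induction, detected by fluorescence after RT-PCR and capillary electrophoresis. Transiently transfected human HepG2 liver cells carrying a chimeric NR-Gal4 construct were dosed for 24 h; activity was fitted upward relative to DMSO.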

[11] = target: human RAR-related Orphan Receptor beta (RORb), RORB (gene 6096) (UniProt Q92753); test: ATG_RORb_TRANS: Attagene TRANS-FACTORIAL HepG2 Assay for human RAR-related Orphan Receptor beta (RORb) (AID 2283010)
Procedure, shortened: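 Multiplexed transcription-factor reporter assay: HepG2 cells transiently carrying NR-Gal4/GAL4-UAS constructs, 24 h treatment, mRNA quantified by RT-PCR plus capillary electrophoresis fluorescence; activity scored as induction over DMSO.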

[12] = ACEA_ER_AUC_viability: ACEA Biosciences xCELLigence Real-Time Cell Analysis on Estrogen Receptor Agonism for Viability (AID 2283782);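 note: hit means loss of impedance signal meaning reduced cell growth or viability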
Procedure, shortened: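 Viability endpoint: reduced impedance area under the curve relative to DMSO, recorded by real-time electrode sensing over ~80 h of continuous exposure. Duplicate plates of T47D in hormone-depleted medium; eight concentrations, 1:4 dilutions, 100 uM maximum.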

[13] = CCTE_Harrill_HTTr_Viability_MCF7: CCTE's 6-hour Cell Viability Assessment for the High-Throughput Transcriptomics (HTTr) Platform, in MCF-7 cells cultured in DMEM + 10% fetal bovine serum, Harrill Lab (AID 2284010; active = hit-call score of the fitted dose curve at least 0.9, where 1 is the maximum; inactive = score below 0.9)
Procedure, shortened: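 Eight-point concentration series, six-hour exposure. Propidium iodide exclusion imaged to assess membrane integrity as a cytotoxicity readout; bidirectional fitting was done with DMSO as negative control and activity baseline.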

[14] = CCTE_Harrill_HTTr_Apoptosis_MCF7: CCTE's 6-hour Apoptosis Assessment for the High-Throughput Transcriptomics (HTTr) Platform, in MCF-7 cells cultured in DMEM + 10% fetal bovine serum, Harrill Lab (AID 2284011; active = hit-call score of the fitted dose curve at least 0.9, where 1 is the maximum; inactive = score below 0.9)
Procedure, shortened: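 High-content imaging of CellEvent Caspase 3/7 Green signal follows a six-hour exposure, with eight concentrations per chemical. MCF-7 cells grown in DMEM plus 10% fetal bovine serum; activity fitted in both directions against DMSO.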

Measured: outcome

Chain of human RAR-related Orphan Receptor beta (RORb), RORB (gene 6096) (Q92753 whole entry, looked up, the tested form may be a part): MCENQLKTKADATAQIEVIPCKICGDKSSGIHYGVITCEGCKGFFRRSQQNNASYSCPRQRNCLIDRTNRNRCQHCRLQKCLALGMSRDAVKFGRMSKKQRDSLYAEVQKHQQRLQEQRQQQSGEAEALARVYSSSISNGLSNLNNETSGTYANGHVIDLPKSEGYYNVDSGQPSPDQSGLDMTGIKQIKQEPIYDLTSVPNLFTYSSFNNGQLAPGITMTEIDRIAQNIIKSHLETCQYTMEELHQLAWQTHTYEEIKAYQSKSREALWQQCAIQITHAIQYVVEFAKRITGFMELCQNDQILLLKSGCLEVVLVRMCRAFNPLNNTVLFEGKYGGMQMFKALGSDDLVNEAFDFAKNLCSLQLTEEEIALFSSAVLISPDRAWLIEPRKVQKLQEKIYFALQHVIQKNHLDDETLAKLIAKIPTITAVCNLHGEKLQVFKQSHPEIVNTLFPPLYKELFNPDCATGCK
Chain of human Thyroid Receptor alpha (THRa1), THRA (gene 7067) (P10827 whole entry, looked up, the tested form may be a part): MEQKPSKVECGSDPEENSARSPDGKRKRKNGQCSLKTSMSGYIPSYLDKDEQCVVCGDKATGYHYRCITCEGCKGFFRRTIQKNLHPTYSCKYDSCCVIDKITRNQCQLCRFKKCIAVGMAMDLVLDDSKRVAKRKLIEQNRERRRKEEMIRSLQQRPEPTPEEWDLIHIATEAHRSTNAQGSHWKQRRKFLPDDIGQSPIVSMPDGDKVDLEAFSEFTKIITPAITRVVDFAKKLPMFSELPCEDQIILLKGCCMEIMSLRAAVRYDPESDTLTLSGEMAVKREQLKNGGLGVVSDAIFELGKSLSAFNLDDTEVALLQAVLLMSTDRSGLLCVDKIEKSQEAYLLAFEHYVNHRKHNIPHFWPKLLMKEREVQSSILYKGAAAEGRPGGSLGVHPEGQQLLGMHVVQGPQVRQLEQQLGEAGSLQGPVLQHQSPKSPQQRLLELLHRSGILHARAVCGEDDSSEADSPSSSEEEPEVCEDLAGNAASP
Chain of Oxysterols receptor LXR-alpha (Homo sapiens) (Q13133 whole entry, looked up, the tested form may be a part): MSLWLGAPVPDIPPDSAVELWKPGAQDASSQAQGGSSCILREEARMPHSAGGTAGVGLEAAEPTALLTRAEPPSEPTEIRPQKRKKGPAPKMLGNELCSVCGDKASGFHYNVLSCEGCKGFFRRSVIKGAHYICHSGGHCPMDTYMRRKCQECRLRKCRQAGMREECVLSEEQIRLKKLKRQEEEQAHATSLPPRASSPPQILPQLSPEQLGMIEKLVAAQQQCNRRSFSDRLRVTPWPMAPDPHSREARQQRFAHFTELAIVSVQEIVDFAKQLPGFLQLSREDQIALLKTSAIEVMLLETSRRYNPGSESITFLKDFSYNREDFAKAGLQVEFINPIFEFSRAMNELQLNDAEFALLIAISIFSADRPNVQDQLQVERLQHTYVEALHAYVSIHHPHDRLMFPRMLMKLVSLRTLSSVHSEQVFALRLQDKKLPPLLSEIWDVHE
Chain of Nuclear receptor subfamily 4 group A member 2 (Homo sapiens) (P43354 whole entry, looked up, the tested form may be a part): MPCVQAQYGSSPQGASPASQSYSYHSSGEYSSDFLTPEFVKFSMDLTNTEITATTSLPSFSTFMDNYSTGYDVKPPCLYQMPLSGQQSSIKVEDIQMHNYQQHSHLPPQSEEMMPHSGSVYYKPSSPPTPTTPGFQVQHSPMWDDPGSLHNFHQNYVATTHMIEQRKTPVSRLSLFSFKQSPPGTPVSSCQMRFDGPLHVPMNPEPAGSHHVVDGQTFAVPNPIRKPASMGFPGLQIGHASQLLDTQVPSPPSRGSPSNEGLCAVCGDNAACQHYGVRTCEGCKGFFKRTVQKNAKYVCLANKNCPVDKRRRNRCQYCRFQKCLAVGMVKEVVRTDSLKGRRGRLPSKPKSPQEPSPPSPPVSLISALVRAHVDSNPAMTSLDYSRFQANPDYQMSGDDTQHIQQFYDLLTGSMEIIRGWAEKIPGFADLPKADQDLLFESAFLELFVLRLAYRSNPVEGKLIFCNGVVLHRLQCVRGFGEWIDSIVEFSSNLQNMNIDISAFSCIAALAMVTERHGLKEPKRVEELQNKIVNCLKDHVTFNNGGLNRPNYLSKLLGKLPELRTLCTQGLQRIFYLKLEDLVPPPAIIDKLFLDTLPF
Chain of human Peroxisome Proliferator-activated Receptor delta (PPARd), PPARD (gene 5467) (Q03181 whole entry, looked up, the tested form may be a part): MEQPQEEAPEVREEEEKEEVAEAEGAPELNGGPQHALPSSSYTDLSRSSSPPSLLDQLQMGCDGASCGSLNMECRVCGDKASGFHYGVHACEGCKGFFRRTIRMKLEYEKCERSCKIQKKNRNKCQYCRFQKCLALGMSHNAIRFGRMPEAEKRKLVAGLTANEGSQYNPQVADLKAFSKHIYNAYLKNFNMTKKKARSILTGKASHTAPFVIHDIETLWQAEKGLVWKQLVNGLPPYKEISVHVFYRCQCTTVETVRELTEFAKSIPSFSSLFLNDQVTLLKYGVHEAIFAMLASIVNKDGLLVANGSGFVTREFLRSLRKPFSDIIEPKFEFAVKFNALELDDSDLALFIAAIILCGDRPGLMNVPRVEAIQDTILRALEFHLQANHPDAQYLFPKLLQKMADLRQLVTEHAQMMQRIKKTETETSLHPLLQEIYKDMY
Chain of Nuclear receptor subfamily 1 group I member 3 (Homo sapiens) (Q14994 whole entry, looked up, the tested form may be a part): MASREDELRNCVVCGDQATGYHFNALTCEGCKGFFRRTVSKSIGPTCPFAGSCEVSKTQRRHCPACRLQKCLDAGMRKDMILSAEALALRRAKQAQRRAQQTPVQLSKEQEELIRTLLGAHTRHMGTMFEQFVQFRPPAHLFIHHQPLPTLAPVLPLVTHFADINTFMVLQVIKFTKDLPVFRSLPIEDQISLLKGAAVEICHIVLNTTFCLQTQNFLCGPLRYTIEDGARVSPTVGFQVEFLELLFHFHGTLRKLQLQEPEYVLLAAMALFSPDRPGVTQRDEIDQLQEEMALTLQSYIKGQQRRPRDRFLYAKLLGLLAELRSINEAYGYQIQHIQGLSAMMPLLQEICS
Chain of Peroxisome proliferator-activated receptor gamma (Homo sapiens) (P37231 whole entry, looked up, the tested form may be a part): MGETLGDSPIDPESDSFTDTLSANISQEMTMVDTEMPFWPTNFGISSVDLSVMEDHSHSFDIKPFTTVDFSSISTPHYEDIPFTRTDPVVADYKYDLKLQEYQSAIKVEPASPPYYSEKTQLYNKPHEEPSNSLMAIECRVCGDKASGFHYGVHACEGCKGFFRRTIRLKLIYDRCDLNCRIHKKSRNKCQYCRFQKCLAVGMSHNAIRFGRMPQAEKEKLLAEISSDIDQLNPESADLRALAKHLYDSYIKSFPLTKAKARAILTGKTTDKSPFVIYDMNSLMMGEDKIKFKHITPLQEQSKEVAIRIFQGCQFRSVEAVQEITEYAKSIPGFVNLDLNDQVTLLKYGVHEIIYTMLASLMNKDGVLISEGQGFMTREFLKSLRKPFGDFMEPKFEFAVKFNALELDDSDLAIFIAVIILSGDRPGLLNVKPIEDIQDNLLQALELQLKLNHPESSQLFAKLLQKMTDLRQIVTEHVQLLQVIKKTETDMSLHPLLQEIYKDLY

c1ccc2c(c1)Oc1ccccc1S2
inactive: [1] | [2] | [3] | [4] | [5] | [6]

CC[N+](CC)(CC(=O)Nc1c(C)cccc1C)Cc1ccccc1
inactive: [2] | [7] | [8] | [9] | [10] | [11] | [12]

CC[N+](CC)(CC(=O)Nc1c(C)cccc1C)Cc1ccccc1 (tested in a mixture with another compound)
inactive: [7] | [11] | [13] | [14]

CC(=O)CC(=O)OC(C)(C)C
inactive: [6]

O=C(O)/C=C/C(=O)O
inactive: [7] | [8] | [3] | [9] | [4] | [11] | [5] | [12] | [13] | [14]
